sPLA2-III inh – human group III sPLA2 inhibitors, primary screen, biochemical, QFRET, BODIPY PC-A2 liposome substrate | Group 3 secretory phospholipase A2 (Homo sapiens), Q9NZ20 | QFRET BODIPY PC-A2 liposome hydrolysis, fluorescence | inhibition, % at 12.2 µM | actives 0.56% (n = 370,000) | AID 743126, 2013;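 active = inhibition above mean plus 3 SD of compounds lying within the high and low control bounds, cut at about 19% in these data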
ADAM10 inh – human ADAM10 inhibitors, primary screen, biochemical, QFRET, HTS. Disintegrin and metalloproteinase domain-containing protein 10 (Homo sapiens), O14672. recombinant ADAM10, EDANS/DABCYL FRET peptide cleavage, 3 h. inhibition, % at 7 µM. actives 0.62% (n = 370,000);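 active = inhibition above a per-campaign cutoff equal to the mean of compounds falling between control-based bounds plus 3 SD, cut at about 20% in these data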
PLC-beta3 inh – human PLC-beta3 inhibitors, primary screen, biochemical, fluorescence; 1-phosphatidylinositol 4,5-bisphosphate phosphodiesterase beta-3 (Homo sapiens), Q01970; actives 0.18% (n = 370,000); inhibition, % at 12.2 µM; Purified PLC-beta3, fluorogenic substrate; in the data active = inhibition above about 11%
Target sequence (Q01970 whole entry, looked up): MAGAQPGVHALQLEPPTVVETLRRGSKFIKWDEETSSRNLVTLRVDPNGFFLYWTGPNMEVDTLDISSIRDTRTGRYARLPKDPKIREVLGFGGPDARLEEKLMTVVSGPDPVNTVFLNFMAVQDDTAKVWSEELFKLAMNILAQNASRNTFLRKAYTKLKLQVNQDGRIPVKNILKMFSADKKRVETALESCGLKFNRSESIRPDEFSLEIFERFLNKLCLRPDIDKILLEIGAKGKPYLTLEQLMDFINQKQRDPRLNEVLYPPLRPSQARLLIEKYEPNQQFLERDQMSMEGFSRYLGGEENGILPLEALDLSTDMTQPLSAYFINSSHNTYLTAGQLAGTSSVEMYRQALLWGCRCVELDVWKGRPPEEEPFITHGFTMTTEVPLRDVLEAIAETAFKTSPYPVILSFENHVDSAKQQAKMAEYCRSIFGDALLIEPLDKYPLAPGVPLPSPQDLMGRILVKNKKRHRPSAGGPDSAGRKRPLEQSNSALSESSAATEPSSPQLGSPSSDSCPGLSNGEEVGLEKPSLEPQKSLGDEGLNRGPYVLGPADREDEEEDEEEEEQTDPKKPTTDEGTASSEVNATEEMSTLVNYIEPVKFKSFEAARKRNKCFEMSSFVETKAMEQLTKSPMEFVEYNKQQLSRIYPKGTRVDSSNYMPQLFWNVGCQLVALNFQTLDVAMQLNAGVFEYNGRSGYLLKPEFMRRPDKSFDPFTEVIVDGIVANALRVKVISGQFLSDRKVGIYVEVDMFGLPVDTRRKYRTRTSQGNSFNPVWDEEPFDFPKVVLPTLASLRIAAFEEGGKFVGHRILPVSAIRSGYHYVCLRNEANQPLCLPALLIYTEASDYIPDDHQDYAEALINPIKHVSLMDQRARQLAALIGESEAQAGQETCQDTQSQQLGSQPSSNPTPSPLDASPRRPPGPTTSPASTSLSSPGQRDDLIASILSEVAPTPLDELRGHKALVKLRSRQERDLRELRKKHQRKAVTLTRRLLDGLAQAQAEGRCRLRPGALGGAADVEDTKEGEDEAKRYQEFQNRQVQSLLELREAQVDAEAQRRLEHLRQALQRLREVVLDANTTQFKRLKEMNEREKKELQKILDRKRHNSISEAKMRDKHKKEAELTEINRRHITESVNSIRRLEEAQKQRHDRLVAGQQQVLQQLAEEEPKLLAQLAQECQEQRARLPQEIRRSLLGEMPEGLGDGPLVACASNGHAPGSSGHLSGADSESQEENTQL
KLK7 zymogen act – proKLK7 zymogen activators, primary screen, biochemical, fluorescence intensity; purified proKLK7, EDANS-DABCYL substrate fluorescence; 100% is mature enzyme control, 0% vehicle; activation, % at 7 µM; actives 0.9% (n = 370,000); Kallikrein-7 (Homo sapiens), P49862;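 active = activation above the mean of all tested compounds plus 3 SD, computed per campaign excluding outliers beyond control limits, cut at about 13% in these data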
PLCg1 inh – PLC-gamma1 enzyme inhibitors, primary screen, biochemical, fluorescence, purified enzyme; actives 0.84% (n = 370,000); AID 720700, 2013; fluorogenic substrate; inhibition, % at 12.2 µM; 1-phosphatidylinositol 4,5-bisphosphate phosphodiesterase gamma-1 (Homo sapiens), P19174
ADAM17 inh – ADAM17 inhibitors, primary screen, biochemical, QFRET; Disintegrin and metalloproteinase domain-containing protein 17 (Homo sapiens), P78536; recombinant ADAM17, EDANS/DABCYL FRET peptide cleavage; inhibition, % at 6.95 µM; actives 0.83% (n = 370,000); AID 720648, 2013;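 active = inhibition above the mean of compounds lying between control limits plus 3 SD, set per campaign, cut at about 8.5% in these data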
ADAM10 confirm – human ADAM10 inhibitors, confirmation, biochemical, QFRET, triplicate; shares compounds with ADAM10 inh; ADAM10 QFRET peptide cleavage, EDANS fluorescence; inhibition, % at 6.95 µM; actives 1% (n = 2,100); AID 743208, 2013;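 active = inhibition above about 20% chosen separately for each screening run, limit read from the data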
ADAM17 ctr – ADAM17 inhibitors, counter-screen for ADAM10 exosite inhibitor project, biochemical, QFRET, high throughput | shares compounds with ADAM10 inh | ADAM17 QFRET peptide cleavage, EDANS fluorescence | inhibition, % at 6.95 µM | actives 0.5% (n = 2,100) | AID 743214, 2013;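 active = mean triplicate inhibition above the solvent-only control wells' mean plus 3 SD, cut at about 12% in these data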
ADAM10 ctr – ADAM10 inhibitors, counter-screen for ADAM17 exosite inhibitor project, biochemical, FRET, human ADAM10; inhibition, % at 6.95 µM; actives 47% (n = 2,900); shares compounds with ADAM17 inh; recombinant ADAM10, EDANS/DABCYL FRET peptide cleavage, 3 h; AID 743256, 2014;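 active = mean inhibition over the triplicate runs exceeds the activity threshold set in the earlier primary screen, cut at about 20% in these data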
ADAM17 confirm – ADAM17 inhibitors, hit retest, confirmation, biochemical, QFRET peptide cleavage. inhibition, % at 6.95 µM. recombinant ADAM17, EDANS/DABCYL QFRET peptide cleavage. actives 65% (n = 2,900). shares compounds with ADAM17 inh;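 active = mean inhibition across replicates above the hit cutoff set in the primary screen, cut at about 8.5% in these data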
PLCgamma1 ctr – PLC-gamma1 enzyme inhibitors, counter-screen for PLC-beta3 inhibitor project, biochemical, fluorescence. shares compounds with PLCg1 inh. purified PLC-gamma1, fluorogenic substrate. inhibition, % at 12.3 µM. actives 3.1% (n = 3,300). AID 743258, 2014
PLCb3 confirm – PLC-beta3 inhibitor confirmation, biochemical, fluorescence, purified enzyme | shares compounds with PLCg1 inh | fluorogenic substrate fluorescence | inhibition, % at 12.3 µM | actives 1% (n = 3,300) | AID 743261, 2014; in the data active = inhibition above about 11%
hGIII sPLA2 conf – human group III sPLA2 inhibitors, confirmation, biochemical, QFRET, triplicate; shares compounds with sPLA2-III inh; recombinant hGIII-sPLA2, BODIPY PC-A2 QFRET fluorescence; inhibition, % at 12.2 µM; actives 34% (n = 2,000);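 active = mean inhibition across triplicates above the hit cutoff set in the earlier primary screen, cut at about 19% in these data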
BODIPY interf – 535nm fluorescence optical interference, confirmation, artefact control for HGIII-sPLA2 inhibitor project, biochemical, QFRET; inhibition, % at 12.2 µM; BODIPY FL product fluorescence interference; actives 8.5% (n = 2,000); shares compounds with sPLA2-III inh;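 active = average inhibition above the solvent-only control mean plus 3 SD, cut at about 6% in these data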
BODIPY interf DR – 535nm fluorescence optical interference, dose response, artefact control for HGIII-sPLA2 inhibitor project, biochemical, QFRET. shares compounds with sPLA2-III inh. BODIPY FL product fluorescence interference, cell-free. IC50, µM. 240 tested, under 10 active;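 active = IC50 at or below 10 µM; inactive = IC50 above 10 µM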
Of the large screens only hits and unclear results are named; the others gave an inactive call (follow-up assays come after a bar, where shown). Shown are actives, neighbours in structure and some others; about 3.4% of the full set was active somewhere. Rule as the data show it, unless noted: active = inhibition above about 9.5%; inactive = the rest.

OC(c1ccccc1)(c1ccccc1)C1CCN(CCCOc2ccccn2)CC1	none
CC(OC(=O)CCCCCN=C1NS(=O)(=O)c2ccccc21)C(=O)Nc1cc(Cl)cc(Cl)c1 (configuration not stated)	ADAM10 inh 29, PLCg1 inh 9.7, ADAM17 inh 15 | ADAM10 confirm inactive | ADAM17 ctr inactive | ADAM10 ctr inactive | ADAM17 confirm 15 | PLCgamma1 ctr inactive | PLCb3 confirm inactive
COc1cc(O)c2c(=O)c3c(O)ccc(O)c3oc2c1	sPLA2-III inh 22, ADAM10 inh 83 | ADAM10 confirm inactive | ADAM17 ctr inactive | hGIII sPLA2 conf inactive | BODIPY interf inactive
COC(=O)[C@]12C[C@H](CC(=O)NCc3cccc4ccccc34)C(=O)N(Cc3ccco3)C1=C[C@H](C(C)C)O[C@@H]2C1CC1	none
COc1ccc(-n2c(SCC(=O)NNC(=S)Nc3ccccc3)nc3ccccc3c2=O)cc1	sPLA2-III inh 36, ADAM10 inh 26, ADAM17 inh 12 | ADAM10 confirm inactive | ADAM17 ctr inactive | ADAM10 ctr inactive | ADAM17 confirm 8.6 | hGIII sPLA2 conf 39 | BODIPY interf inactive | BODIPY interf DR inactive
O=C(Nc1cnn(Cc2ccc(F)cc2)c1)C(c1ccccc1)c1ccccc1	ADAM10 inh 23, PLCg1 inh 10, ADAM17 inh 14 | ADAM10 confirm inactive | ADAM17 ctr inactive | ADAM10 ctr 22 | ADAM17 confirm 14 | PLCgamma1 ctr inactive | PLCb3 confirm inactive
CC(C)C[C@H](NC(=O)c1[nH]cnc1C(=O)N[C@@H](C)C(=O)OC(C)(C)C)C(=O)OC(C)(C)C	sPLA2-III inh 23, ADAM10 inh 40, PLC-beta3 inh 11, ADAM17 inh 25 | ADAM10 confirm inactive | ADAM17 ctr inactive | ADAM10 ctr 33 | ADAM17 confirm 19 | PLCgamma1 ctr inactive | PLCb3 confirm inactive | hGIII sPLA2 conf inactive | BODIPY interf inactive
O=C(CCCN1C(=O)/C(=C/c2ccccc2Cl)SC1=S)NNC(=O)c1ccccc1	none
CCOC(=O)C1(CCc2ccccc2)CCN(Cc2ccc(C(=O)OC)cc2)CC1	none
COc1ccc2[nH]cc(C(C)c3ccccc3O)c2c1 (configuration not stated)	none
O=C(Nc1ccc(C(F)(F)F)cc1[N+](=O)[O-])O[C@H]1[C@H](Cc2ccccc2)NS(=O)(=O)[C@H]2C[C@@H]3C=C[C@]12O3	ADAM10 inh 29, PLCg1 inh 12, ADAM17 inh 14 | ADAM10 confirm inactive | ADAM17 ctr inactive | ADAM10 ctr inactive | ADAM17 confirm inactive | PLCgamma1 ctr inactive | PLCb3 confirm inactive
COc1ccc(C(=O)OCCCN(C)C2CN(Cc3cn(Cc4ccccc4Cl)nn3)S(=O)(=O)C2)cc1OC (configuration not stated)	none
CC(C)Cn1c(-c2ccc(Br)cc2)c[nH]c1=S	sPLA2-III inh 28, ADAM10 inh 26, ADAM17 inh 14 | ADAM10 confirm inactive | ADAM17 ctr inactive | ADAM10 ctr inactive | ADAM17 confirm 9.0 | hGIII sPLA2 conf 37 | BODIPY interf inactive
COc1ccc(NC(=S)Nc2cc(-c3ccccc3)[nH]n2)cc1Cl	ADAM10 inh 32, PLC-beta3 inh 12, PLCg1 inh 12, ADAM17 inh 19 | ADAM10 confirm inactive | ADAM17 ctr inactive | ADAM10 ctr 36 | ADAM17 confirm 22 | PLCgamma1 ctr inactive | PLCb3 confirm inactive
O=C(c1cc2c(s1)-c1ccccc1S(=O)(=O)C2)N1CCCC1	none
O=C(COC(=O)c1n[nH]c2ccccc12)Nc1ccccc1	none
CC(=O)c1c(C)nc2sc3c(=N)n(N)cnc3c2c1-c1ccc(Cl)cc1	sPLA2-III inh 30, ADAM10 inh 21 | ADAM10 confirm inactive | ADAM17 ctr inactive | hGIII sPLA2 conf inactive | BODIPY interf inactive
Cc1[nH]n(-c2ccccc2)c(=O)c1C(C[N+](=O)[O-])c1ccccc1Cl (configuration not stated)	none
